About 83,000 compounds went through this panel and 20% of them were active in at least one assay; those are over-represented in the sample as a whole.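 For each line, cells grew in 96-well plates with the test compound present at a single concentration for 48 hours.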 A number with no mark means an inactive call. The source made the active and inactive calls. Rule for the calls: active = growth percent below 10; inactive = the rest.

The values below come from PubChem BioAssay (NCI).

Common to all, as to assay: NCI-60 one-dose screen, 48 h (100 = growth as untreated, 0 = no growth, -100 = all killed)
Settings in all cases: 10 µM unless noted

Test [1] has as its system SK-MEL-2 melanoma.
In test [2] the test system is EKVX NSCLC.
Test [3] relates to SN12C renal.
Test [4] deals with UO-31 renal.
In test [5] the test system is TK-10 renal.
The subject of test [6] is ACHN renal.
Test [7] relates to CAKI-1 renal.
The subject of test [8] is A498 renal.
The subject of test [9] is MOLT-4 leukemia.
Test [10] relates to SR leukemia.
In test [11] the test system is RPMI-8226 leukemia.
The subject of test [12] is OVCAR-8 ovarian.
The subject of test [13] is OVCAR-5 ovarian.
Test [14] has as its system SK-OV-3 ovarian.
Test [15] relates to IGROV1 ovarian.
The test system of test [16] is OVCAR-3 ovarian.
Test [17] has as its system HS 578T breast.
For test [18], the system named is NCI/ADR-RES ovarian.
The test system of test [19] is CCRF-CEM leukemia.
The test system of test [20] is OVCAR-4 ovarian.

Turning to `O=C1c2ccccc2C(=O)C1c1ccc(Br)cc1`, the growth was 106% in test [1]; 95.6% in test [2]; 95.3% in test [3]; 82.6% in [4]; 125% in test [5]; 97.1% in test [6]. In addition, the growth is 82.8% in test [7]; 85.5% in test [8]; 101% in test [9]; 97.3% in test [10]; 82.9% in test [11]; 102% in [12]. Also, the growth in test [13] was 107%; in test [14], 111%; in test [15], 104%; in test [16], 116%; in test [17], 99.3%; in [18], 91.9%.

For the compound `C=C1C(=O)O[C@H]2[C@H]1CC/C(COC(=O)c1ccc(C(=O)O)s1)=C\CC[C@@]1(C)O[C@@H]21`, the growth is 49.5% in test [1]; 34.2% in test [2]; -8.57% (active) in [3]; 13.1% in test [5]; 17.4% in test [6]; 8.39% (active) in test [7]. Further, the growth was 104% in [8]; -28.7% (active) in test [19]; -7% (active) in test [9]; -12.8% (active) in test [10]; -25.9% (active) in [11]; 17.9% in test [12]. The growth in test [13] was 48.6%; in test [20], 35.2%; in test [14] it was 96.6%; in [15], -26.8% (active); in test [16] it was 0.215% (active); in test [17], 37.6%. Further, the growth in [18] is 42%.

For the compound `CN(C)S(=O)(=O)Oc1ccc(-c2sc3cc(OS(=O)(=O)N(C)C)ccc3c2C(=O)c2ccc(OCCN3CCCCC3)cc2)cc1`, the growth in test [1] was 75.5%; in [2] it was 68.9%; in test [3] it was 87.1%; in test [5], 79%; in [6] it was 32.3%; in test [7], 73.4%. Moreover, the growth was 85.2% in [8]; 18.8% in test [19]; 36.6% in test [9]; -20.2% (active) in test [10]; 38.1% in test [11]; 43.8% in test [12]. In addition, the growth in test [13] was 78.4%; in test [20], 49.7%; in test [14], 62.4%; in test [15], 81%; in test [16], 69.3%; in test [17] it was 59.7%. In [18], the growth was 72.3%.

For the compound `O=C(CI)NC(=O)NC(=O)NCc1ccccc1`, the growth is 69.4% in test [1]; 93.6% in [2]; 33% in [3]; -20.6% (active) in test [4]; 74.7% in [5]; -45.5% (active) in test [6]. Moreover, the growth was 5.31% (active) in test [7]; 91.2% in test [8]; -24.5% (active) in [9]; -5.93% (active) in test [10]; 29.4% in test [11]; 56.3% in test [12]. Also, the growth in [13] is 44.3%; in [20], 30.3%; in [14], 104%; in test [15], 21.1%; in test [16], -55.9% (active); in test [17], 102%. In addition, the growth in test [18] was 71%.

As for `CCOC(=O)CC1CSC(Nc2ccccc2)=N1` (stereo not given), the growth is 97.4% in [1]; 104% in test [2]; 103% in [3]; 91.8% in test [4]; 86% in test [5]; 105% in test [6]. The growth is 103% in test [7]; 83% in [8]; 101% in test [9]; 98.5% in test [10]; 105% in test [11]; 101% in [12]. Further, the growth is 104% in test [13]; 112% in [20]; 105% in test [14]; 103% in [15]; 102% in test [16]; 103% in test [17]. In [18], the growth is 99.8%.

For `C=C(C)[C@@H]1CC[C@]2(C)[C@H](CC=C3[C@@H]4CC(C)(C)CC[C@]4(CO)CC[C@]32C)[C@@]1(C)CCCN`, the growth was -35.7% (active) in test [1]; 97.4% in test [2]; -59.7% (active) in test [3]; -45.8% (active) in [5]; -40.8% (active) in test [6]; 40.3% in [7]. The growth was 80.5% in [8]; -18.4% (active) in test [19]; -35.9% (active) in test [9]; -52.1% (active) in test [10]; -47.5% (active) in test [11]; -85.1% (active) in test [12]. Also, the growth in test [13] was 26%; in [20], -21.8% (active); in [14], 82.8%; in test [15], 8.73% (active); in test [16] it was -42% (active); in test [17], 43.4%. Besides, the growth in test [18] is 49.1%.

`NC(=O)c1cnc(Nc2cccc(N)c2)nc1NCCCNC(=O)C1CCC1`: the growth in test [1] was 65.2%; in test [2] it was 93%; in [3], 33%; in [5], 32.1%; in [6], 49.5%; in test [7], 37.2%. Moreover, the growth in test [8] is 90.4%; in test [19] it was 25.9%; in test [9], 26.1%; in test [10], 77.1%; in test [11], 97.3%; in test [12] it was 71.1%. The growth is 119% in test [13]; 27.1% in test [14]; 65.8% in [15]; 82.6% in [16]; 72.8% in test [17]; 108% in test [18].

On to `COc1ccc(C(=O)/C=C/c2ccc(N3CCCCC3)cc2)cc1OC`, for which the growth in test [1] was 103%; in [2], 92.8%; in test [3], 90.5%; in [5] it was 110%; in test [6], 100%; in test [7], 90.4%. Also, the growth was 87.2% in test [8]; 81.5% in test [19]; 88.7% in test [9]; 73.3% in test [10]; 72.9% in [11]; 92.8% in test [12]. Moreover, the growth in [13] is 99.8%; in test [20], 65.3%; in [14], 107%; in test [15] it was 95.4%; in [16] it was 104%; in test [17], 103%. For the same compound, the growth in [18] is 92.8%.
